Source: PubChem (National Center for Advancing Translational Sciences (NCATS))
PKM2 act – activators of human pyruvate kinase M2. actives 0.34% (n = 260,000). purified PKM2, Kinase-Glo ATP luminescence, activation; response scale: 0% is enzyme alone, no compound. Potency, µM (titrated, usually from 57.5 µM), hits mostly activators; further: nearly all actives have a fitted effect of over 55% in size
Target sequence (P14618 whole entry, looked up): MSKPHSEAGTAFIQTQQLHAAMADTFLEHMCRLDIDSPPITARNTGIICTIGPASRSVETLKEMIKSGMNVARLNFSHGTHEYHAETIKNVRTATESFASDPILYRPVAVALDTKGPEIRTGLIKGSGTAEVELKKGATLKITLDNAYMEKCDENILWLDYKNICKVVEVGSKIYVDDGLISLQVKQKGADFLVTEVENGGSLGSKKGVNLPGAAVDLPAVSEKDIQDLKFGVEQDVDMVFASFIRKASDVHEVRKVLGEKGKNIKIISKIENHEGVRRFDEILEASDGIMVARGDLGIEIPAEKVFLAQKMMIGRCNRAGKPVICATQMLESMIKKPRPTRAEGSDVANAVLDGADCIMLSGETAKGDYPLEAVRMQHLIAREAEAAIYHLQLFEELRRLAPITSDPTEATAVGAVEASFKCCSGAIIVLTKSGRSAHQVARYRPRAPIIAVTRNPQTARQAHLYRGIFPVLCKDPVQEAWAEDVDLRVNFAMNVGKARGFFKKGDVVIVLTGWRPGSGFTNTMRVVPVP
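ATP formation by purified human PK-M2, quantified via coupled luciferase luminescence after 1 h at room temperature with 0.1 mM ADP and 0.5 mM PEP final.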
Tb PGK inh – T. brucei PGK inhibition. P07378. PGK/GAPDH coupled, Kinase-Glo luminescence, 60 min. Potency, µM (series often up to 57.5 µM), hits mostly inhibitors. actives 0.043% (n = 380,000). AID 602233; further: nearly all actives have a fitted effect of over 60% in size
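Recombinant glycosomal PGK reaction used 1,3-bisphosphoglycerate generated in-well by GAPDH (100nM final) in 100mM TEA pH 7.6, 5mM MgCl2, 0.01% Tween-20. After 60 minutes at room temperature, ATP was read by Kinase-Glo Plus luminescence end-point.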
ELG1 DNA repair – inhibitors of ELG1-dependent DNA repair in HEK293T cells; HEK293T ELG1-luciferase reporter, luminescence, 16 h; DNA damage induced by 5-fluorouridine; Potency, µM (highest dose often 46.1 µM), most hits filed as inhibitors; actives 2.3% (n = 330,000); further: nearly all actives have a fitted effect of over 55% in size
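Step one: seed 2,000 cells per well. Step two: pin-transfer compound or DMSO alongside 5-fluorouridine. Step three: incubate 16 hr, 37 °C, 5% CO2. Step four: add ONE-Glo, wait 30 min, read luminescence.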
Rango release inh – inhibition of RanGTP-driven Rango-importin beta dissociation. Biochemical FRET Rango-importin beta, RanGTP-induced dissociation. Potency, µM (doses to about 46.1 µM). actives 0.071% (n = 340,000). AID 540253; calls by dose curve; further: nearly all actives have a fitted effect of over 45% in size
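Compounds preincubate 5 min with complex of recombinant Rango and importin beta in PBS with 1 mM DTT. Ran (0.6 uM) loaded with 2 mM GTP plus 0.2 uM RCC1 starts dissociation; FRET is recorded 45 min later.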
Tb PFK inh – inhibitors of T. brucei phosphofructokinase. T. brucei PFK, ADP-Glo luminescence. Potency, µM (series often up to 57.5 µM), actives largely listed as inhibitors. actives 0.17% (n = 330,000); further: nearly all actives have a fitted effect of over 60% in size
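PFK 1.25 nM, F6P 0.5 mM, ATP 0.1 mM, 0.1 M TEA pH 8.0, 5 mM MgCl2, 0.01% Tween20, 0.1% BSA; 45 min RT. ADP-Glo readout. qHTS titration up to 57 uM; curves fitted, compounds curve-classed.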
Rango-impB inh – Rango-importin beta binding inhibition. AID 540263. Q14974. Rango CFP/YFP FRET sensor + importin beta, 45 min. Potency, µM (titrated, usually from 92.2 µM). actives 0.031% (n = 340,000); calls by dose curve; further: nearly all actives have a fitted effect of over 15% in size
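FRET biosensor Rango (snurportin 1 IBB between N-terminal EYFP and C-terminal Cerulean), 50 nM in PBS/1 mM DTT/0.02% Tween-20/0.1% BSA, preincubated 5 min RT with compound; 0.125 microM importin beta added, 45 min RT, CFP/YFP FRET ratio read.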
Numbers stand for hits; [ ] = another dose, or the depositor's remark. Most compounds without a hit are left out; they make up all but 2.4% or so of the library. Unless noted, the call rests on the fitted dose curve; in most records, active means well fitted curve in the direction sought with a large enough effect; inconclusive means small, poorly fitted or top-dose-only effect, or another doubt; inactive means no such curve, though single readings can be large; an effect the other way counts as inactive or inconclusive.

How did COc1ccc(Oc2c(C(F)(F)F)oc3c(CN4CCCC(C)C4)c(O)ccc3c2=O)cc1 (stereo not given) do in these assays?
Tb PGK inh: inactive

How did CCOc1ccc(-n2c(=S)sc3c(=O)[nH]c(SCC(=O)C(C)(C)C)nc32)cc1 do in these assays?
PKM2 act: inactive; Tb PGK inh: inactive; ELG1 DNA repair: 14.6µM; Rango release inh: inactive; Tb PFK inh: inactive; Rango-impB inh: inactive

How did COc1ccc(Cl)cc1NC(=O)CN(C)CC(=O)Nc1cc(OC)c(OC)c(OC)c1 do in these assays?
Tb PGK inh: inactive; ELG1 DNA repair: 18.3µM; Rango release inh: inactive; Tb PFK inh: inactive; Rango-impB inh: inactive

How did Cc1ccc(C)c(N2N=C(C(=O)NCCN3C(=O)S/C(=C\c4cccnc4)C3=O)CCC2=O)c1 do in these assays?
Tb PGK inh: inactive; ELG1 DNA repair: inactive; Rango release inh: inconclusive; Tb PFK inh: inactive; Rango-impB inh: inactive

What do the screens show for `CCOC(=O)C1(CCCc2ccccc2)CCN(C(=O)CN2C(=O)CSC2=O)CC1`?
PKM2 act: inactive; Tb PGK inh: inactive; ELG1 DNA repair: 11.6µM; Rango release inh: inactive; Tb PFK inh: inactive; Rango-impB inh: inactive

How did CCOC(=O)C1=C(C)NC(C)=C(C(=O)OCC)C1C(=O)OCC(=O)NCCc1ccccc1 do in these assays?
Tb PGK inh: inactive; ELG1 DNA repair: 23µM; Rango release inh: inactive; Tb PFK inh: inactive; Rango-impB inh: inactive

What do the screens show for `CCOc1ccc(CNC(=O)c2ccc(CSc3nc4ccncc4n3Cc3ccc(F)cc3)cc2)cc1`?
Tb PGK inh: inactive

Results for CC(c1ccon1)N(C)C(=O)c1cccc(OC2CCN(S(C)(=O)=O)CC2)c1 (stereo not given) ?
Tb PGK inh: inactive

What do the screens show for `CC1=C(C(=O)N(C)C)CC(CC(=O)NCCc2ccccn2)C(=O)N1CCCN1CCCC1=O` (stereo not given)?
Tb PGK inh: inactive

What do the screens show for `O=C(NC1CCCc2ccccc21)c1ccccc1OC(F)F` (stereo not given)?
PKM2 act: inactive; Tb PGK inh: inactive; ELG1 DNA repair: inactive; Rango release inh: inactive; Tb PFK inh: inactive; Rango-impB inh: inactive

How did COc1ccc(/C=C/C(=O)c2cc(F)ccc2OC(=O)c2ccc(OC)c(OC)c2)cc1OC do in these assays?
PKM2 act: inactive; ELG1 DNA repair: 15µM; Rango release inh: inactive; Tb PFK inh: inactive; Rango-impB inh: inconclusive

How did Cc1ccc(NC2=C/C(=N/S(=O)(=O)c3cccs3)c3ccccc3C2=O)cc1 do in these assays?
PKM2 act: inactive; Tb PGK inh: inactive; ELG1 DNA repair: inconclusive; Rango release inh: inactive; Tb PFK inh: inactive; Rango-impB inh: inactive

How did Cn1nc(C(=O)Nc2ccc(S(=O)(=O)N3CCCCC3)cc2)ccc1=O do in these assays?
PKM2 act: inactive; Tb PGK inh: inactive; ELG1 DNA repair: 16µM; Rango release inh: inactive; Tb PFK inh: inactive; Rango-impB inh: inactive

What do the screens show for `Cc1ccc(C(=O)N2CCCC(C(=O)Nc3cccc(-c4ccc(F)cc4)c3)C2)cn1` (stereo not given)?
PKM2 act: inactive; Tb PGK inh: inactive; ELG1 DNA repair: inactive; Rango release inh: inactive; Tb PFK inh: inactive; Rango-impB inh: inactive

What do the screens show for `Cc1cc2[nH]c(=O)c(=O)[nH]c2cc1S(=O)(=O)Nc1cccc(Cl)c1C`?
PKM2 act: 15.8µM; Tb PGK inh: inactive; ELG1 DNA repair: inactive; Rango release inh: inactive; Tb PFK inh: inactive; Rango-impB inh: inactive

What do the screens show for `CCN(CC)C(=O)CSc1nc(-c2ccc(C)cc2)nc2c1Cc1c(CO)cnc(C)c1O2`?
Tb PGK inh: inactive

Results for COc1ccc(CNC(=O)c2cc(S(=O)(=O)N3CCCCC3)ccc2Cl)cc1OC ?
Tb PGK inh: inactive; ELG1 DNA repair: 6.5µM; Rango release inh: inactive; Tb PFK inh: inactive; Rango-impB inh: inactive

Results for Cc1ccc(S(=O)(=O)CC(=O)N2CCN(c3ccc([N+](=O)[O-])cc3)CC2)cc1 ?
Tb PGK inh: inactive; ELG1 DNA repair: 10µM; Rango release inh: inactive; Tb PFK inh: inactive; Rango-impB inh: inactive

What do the screens show for `CCc1ccc(NC(=O)C2=CC(c3ccc(OC)c(OC)c3)=NS(=O)(=O)N2C)cc1`?
PKM2 act: inactive; Tb PGK inh: inactive; ELG1 DNA repair: 13µM; Rango release inh: inactive; Tb PFK inh: inactive; Rango-impB inh: inconclusive

What do the screens show for `Cc1cc(Cl)ccc1OCCCC(=O)NO`?
PKM2 act: inactive; Tb PGK inh: inactive; ELG1 DNA repair: inconclusive; Rango release inh: inactive; Tb PFK inh: 13.5µM; Rango-impB inh: inactive

How did COC(=O)c1sc2ccccc2c1-n1cccc1C(=O)C(=O)Nc1ccc(OC)cc1 do in these assays?
PKM2 act: inactive; Tb PGK inh: inactive; ELG1 DNA repair: 13µM; Rango release inh: inactive; Tb PFK inh: inactive; Rango-impB inh: inactive

Results for COc1ccc(/C=C/C(=O)c2cc(F)ccc2OC(=O)c2ccccc2)cc1OC ?
Tb PGK inh: inactive; Rango release inh: inactive; Rango-impB inh: inconclusive

Results for CN(C(=S)Nc1ccc(F)cc1)C(c1ccccc1)c1ccccc1 ?
Tb PGK inh: inactive; ELG1 DNA repair: inconclusive; Rango release inh: inactive; Tb PFK inh: inactive; Rango-impB inh: inactive

Results for COc1ccccc1N1CCN(S(=O)(=O)c2c(C)sc3ncn(CC(=O)Nc4ccc(C)cc4Br)c(=O)c23)CC1 ?
Tb PGK inh: inactive

How did COc1ccccc1-c1c(C)nn2c(N3CCN(c4cccc(Cl)c4)CC3)cc(C)nc12 do in these assays?
Tb PGK inh: inactive

Results for O=C(Nc1ccccc1F)Nc1cccc2ccc(O)cc12 ?
PKM2 act: inactive; Tb PGK inh: inactive; ELG1 DNA repair: 13µM; Rango release inh: inactive; Tb PFK inh: inactive; Rango-impB inh: inactive

What do the screens show for `CN(C1CCCCC1)S(=O)(=O)c1ccc2c(c1)c(=O)c(C(=O)NCCc1ccc(Cl)cc1)cn2C`?
Tb PGK inh: inactive

What do the screens show for `C=CCNC(=O)c1ccc(Cn2c(=S)[nH]c3cc4c(cc3c2=O)OCO4)cc1`?
PKM2 act: inactive; Tb PGK inh: inconclusive; ELG1 DNA repair: inconclusive; Rango release inh: inactive; Tb PFK inh: inconclusive; Rango-impB inh: inactive

What do the screens show for `Cc1cc(C(=O)N/N=C/c2cc(Br)cc(Br)c2OC(=O)c2ccccc2)n[nH]1`?
PKM2 act: inactive; ELG1 DNA repair: inconclusive; Tb PFK inh: inactive

Results for CCOc1ccc(CCNC(=O)C2CCCN(S(=O)(=O)N(C)c3ccc(F)cc3)C2)cc1 (stereo not given) ?
Tb PGK inh: inactive
